Measurements reported in PubChem BioAssay (Tox21).
Values without a mark were called inactive. Results filed as inconclusive are left out. A call without a number means that no potency is given here. Active and inactive are the calls of the source. Unless noted, calls follow the shape of the dose curve; as a rule, active = well fitted curve in the direction sought with a large enough effect in the repeat runs; inconclusive = weak or mixed curves; inactive = no such curve, though single readings can be large; an effect the other way counts as inactive or inconclusive.

Columns and labels:
[1] = qHTS assay to identify small molecule agonists of the estrogen receptor alpha (ER-alpha) signaling pathway in the presence of an antagonist - cell viability counter screen (AID 1259386);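 also: series mostly up to about 92 µM; cells exposed to compounds for 22 h at 37 °C before the viability read; nearly all actives have a fitted effect of over 30% in size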
How it was run: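 The test measures whether compounds kill ER-alpha reporter cells (VM7Luc4E2) under antagonist co-treatment (ICI-182,780, 10.0nM). Fluorescence from CellTiter-Fluor is read after a 22hr exposure.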

[2] = target: Progesterone receptor (Homo sapiens) (UniProt P06401); experiment: qHTS assay to identify small molecule agonists of the progesterone receptor (PR) signaling pathway (AID 1346784; calls by dose curve; also: nearly all actives have a fitted effect of over 30% in size)
How it was run: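 PR-UAS-bla HEK 293T cells carrying a UAS-driven beta-lactamase reporter were seeded in medium with 2% charcoal-stripped FBS, preincubated 6 hr at 37C, then exposed to compounds in DMSO for 16 hr; agonism was read by LiveBLAzer B/G FRET fluorescence.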

[3] = target: Progesterone receptor (Homo sapiens) (UniProt P06401); experiment: qHTS assay to identify small molecule antagonists of the progesterone receptor (PR) signaling pathway (AID 1346795; active = well fitted inhibition curve with a large enough effect in the signal ratio in the repeat runs, not every such curve was filed as active; the % refers to the signal ratio; also: potency is read from the fitted curve at half-maximal effect)
How it was run: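 PR-UAS-bla HEK293T cells carrying a UAS-driven beta-lactamase reporter were plated in medium with 2% charcoal-stripped FBS and rested 6 hr at 37C. Compounds were added with 1 nM R5020 (final) for 16 hr, then FRET substrate loaded 2 hr at room temperature.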

[4] = qHTS assay to identify small molecule antagonists of the progesterone receptor (PR) signaling pathway - cell viability counter screen (AID 1346798); also: nearly all actives have a fitted effect of over 50% in size; also: potency is read from the fitted curve at half-maximal effect
How it was run: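 PR-UAS-bla HEK293T cells in medium with 2% charcoal-stripped FBS were treated with compounds plus R5020 for 16 hr at 37C. Cell viability was then read by CellTiter-Glo luminescence after 30 min at room temperature in the same wells.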

[5] = qHTS assay to identify small molecule agonists of the progesterone receptor (PR) signaling pathway - cell viability counter screen (AID 1346799; calls by dose curve; also: nearly all actives have a fitted effect of over 45% in size)
How it was run: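 PR-UAS-bla HEK293T cells, 3,000 per well in medium with 2% charcoal-stripped FBS, were preincubated 6 hr at 37C, then exposed to compounds for 16 hr; viability was read as CellTiter-Glo luminescence after 30 min at room temperature.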

[6] = qHTS assay to identify small molecule antagonists of the TGF-beta/Smad signaling pathway - cell viability counter screen (AID 1346824); also: nearly all actives have a fitted effect of over 50% in size
How it was run: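 Cytotoxicity counter-screen run in the same wells as the beta-lactamase Smad reporter read: CellTiter-Glo luminescence after 30 min at room temperature. HEK 293T SBE-bla cells had 5 hr compound exposure at 37 C with TGF-beta1 (0.25 ng/mL stock).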

[7] = qHTS assay to identify small molecule agonists of the TGF-beta/Smad signaling pathway - cell viability counter screen (AID 1346829); also: top concentration of the series differs between compounds; nearly all actives have a fitted effect of over 45% in size
How it was run: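 Tox21 qHTS format: SBE-bla HEK 293T cells treated with DMSO-dissolved compounds for 5 hr; CellTiter-Glo luminescence after 30 min at room temperature.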

[8] = qHTS assay to identify small molecule agonists of the TGF-beta/Smad signaling pathway (AID 1346859; active = well fitted activation curve with a large enough effect in the signal ratio in the repeat runs, not every such curve was filed as active; the % refers to the signal ratio; also: series mostly up to about 77 µM)
How it was run: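 HEK 293T cells stably carrying a beta-lactamase reporter driven by the Smad binding element were seeded overnight, exposed to DMSO-dissolved compounds for 5 hr at 37 C, 5% CO2, then loaded with FRET substrate for 2 hr at room temperature.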

[9] = target: Thyrotropin-releasing hormone receptor (Homo sapiens) (UniProt P34981); experiment: qHTS assay to identify small molecule antagonists of the thyrotropin-releasing hormone receptor (TRHR) signaling pathway (AID 1346877; active = well fitted inhibition curve with a large enough effect in the repeat runs, not every such curve was filed as active; also: series mostly up to about 51 µM)
How it was run: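 Overnight-plated (18 h, 37 °C) HEK293 cells expressing TRHR were dye-loaded 2 h, treated with compound, then stimulated with TRH at 1 nM final. Fluorescence intensity was captured every second for 3 min.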

[10] = Human pregnane X receptor (PXR) small molecule agonists, qHTS cell viability counter screen (AID 1346977); also: nearly all actives have a fitted effect of over 50% in size
How it was run: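 PXR-Luc HepG2 cells in medium with 5% charcoal-stripped FBS were pre-incubated 5hr, then exposed to compounds for 24hr at 37C. Viability was read in the same wells by CellTiter-Fluor fluorescence, reagent added after 23hr with a 1hr incubation.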

[11] = Caspase-3/7 induction in HepG2 cells by small molecules, qHTS assay (AID 1346978); also: nearly all actives have a fitted effect of over 15% in size
How it was run: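 Caspase-3/7 induction was measured by Caspase-Glo 3/7 luminescence (30 min, room temperature) after a 17 hr compound exposure of wild-type HepG2 cells seeded at 2,000 per well and pre-incubated 5 hr.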

[12] = Caspase-3/7 induction in CHO-K1 cells by small molecules, qHTS cell viability counter screen (AID 1346979); also: nearly all actives have a fitted effect of over 35% in size
How it was run: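 Wild-type CHO-K1 cells were seeded at 1,500 per well, rested 5hr at 37 C, then exposed to compounds in DMSO. After 16hr, CellTiter-Fluor reagent was added and fluorescence read 1hr later as the viability measure.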

[13] = Caspase-3/7 induction in CHO-K1 cells by small molecules, qHTS assay (AID 1346980); also: nearly all actives have a fitted effect of over 15% in size
How it was run: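 Luminescent Caspase-Glo 3/7 read (30min, room temperature) quantified apoptosis induction. Cells were wild-type CHO-K1, treated with compound for 17hr at 37 C and 5% CO2.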

[14] = Caspase-3/7 induction in HepG2 cells by small molecules, qHTS cell viability counter screen (AID 1346981); also: series mostly up to about 92 µM; nearly all actives have a fitted effect of over 30% in size
How it was run: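 Treatment of HepG2 cells with DMSO-delivered compounds ran 16 hr at 37 C following a 5-hr pre-incubation of 2,000 cells/well. CellTiter-Fluor fluorescence, read after 1 hr, served as the viability measure in a qHTS format.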

[15] = target: Nuclear receptor subfamily 1 group I member 2 (Homo sapiens) (UniProt O75469); experiment: Human pregnane X receptor (PXR) small molecule agonists, qHTS assay (AID 1346982); also: nearly all actives have a fitted effect of over 35% in size
How it was run: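 Stable HepG2 line reporting PXR-mediated CYP3A4 expression via luciferase. Treatment: 24 hr with compounds in DMSO at 37 C. Detection: ONE-Glo luminescence.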

[16] = target: Nuclear receptor subfamily 1 group I member 2 (Rattus norvegicus) (UniProt Q9R1A7); experiment: Rat pregnane X receptor (rPXR) activation by small molecules, qHTS assay (AID 1346983); details: rPXR luciferase reporter cells, One-Glo luminescence, 24 h; stronger effect = higher value; also: nearly all actives have a fitted effect of over 20% in size
How it was run: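 Luminescent readout (One-Glo luciferase, 30 min room temperature) followed 24 hr compound treatment at 37 C of rPXR cells plated 2,000 per well and preincubated 5hr; qHTS format with compounds delivered in DMSO.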

[17] = target: Nuclear receptor subfamily 1 group I member 2 (Homo sapiens) (UniProt O75469); experiment: CYP3A4 induction through human pregnane X receptor (PXR) by small molecules, qHTS assay (AID 1346984); also: nearly all actives have a fitted effect of over 40% in size
How it was run: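 After 24 h at 37C with compound, DPX-2 cells (HepG2, co-transfected PXR response element and CYP3A4 promoter-luciferase) got 3uM final P450-Glo Luciferin-IPA for 3 h; One-Glo luminescence followed.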

[18] = target: Nuclear receptor subfamily 1 group I member 2 (Homo sapiens) (UniProt O75469); experiment: Human pregnane X receptor (PXR) activation by small molecules, qHTS assay (AID 1346985); also: nearly all actives have a fitted effect of over 40% in size
How it was run: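 DPX-2 cells (HepG2 co-transfected with a PXR response element and a CYP3A4-promoter luciferase construct) were seeded at 2,000 per well, rested 5 hr at 37C, then exposed to DMSO-dissolved compounds for 24 hr. Activation was read as luciferase luminescence.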

[19] = target: Thyrotropin-releasing hormone receptor (Homo sapiens) (UniProt P34981); experiment: qHTS assay to identify small molecule agonists of the thyrotropin-releasing hormone receptor (TRHR) signaling pathway (AID 1346891; calls by dose curve; also: series mostly up to about 58 µM)
How it was run: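 TRHR-expressing HEK293 cells were plated 18 h at 37 °C/5% CO2, loaded with calcium dye 2 h at 37 °C, then given compound in DMSO; fluorescence was read kinetically for 3 min at 1 s intervals.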

[20] = target: Acetylcholinesterase (Homo sapiens) (UniProt P22303); experiment: Acetylcholinesterase (AChE) small molecule antagonists: colormetric cell-based qHTS assay (AID 1347395; calls by dose curve; also: nearly all actives have a fitted effect of over 30% in size; also: potency is read from the fitted curve at half-maximal effect)
How it was run: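 SH-SY5Y cells, plated overnight at 37 C, were exposed to compounds for 30 min at 37 C and 5% CO2. Acetylthiocholine plus DTNB was then added, and thiocholine from endogenous AChE was quantified colorimetrically after 90 min at 37 C.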

Thyrotropin-releasing hormone receptor (Homo sapiens), sequence (P34981 whole entry, looked up): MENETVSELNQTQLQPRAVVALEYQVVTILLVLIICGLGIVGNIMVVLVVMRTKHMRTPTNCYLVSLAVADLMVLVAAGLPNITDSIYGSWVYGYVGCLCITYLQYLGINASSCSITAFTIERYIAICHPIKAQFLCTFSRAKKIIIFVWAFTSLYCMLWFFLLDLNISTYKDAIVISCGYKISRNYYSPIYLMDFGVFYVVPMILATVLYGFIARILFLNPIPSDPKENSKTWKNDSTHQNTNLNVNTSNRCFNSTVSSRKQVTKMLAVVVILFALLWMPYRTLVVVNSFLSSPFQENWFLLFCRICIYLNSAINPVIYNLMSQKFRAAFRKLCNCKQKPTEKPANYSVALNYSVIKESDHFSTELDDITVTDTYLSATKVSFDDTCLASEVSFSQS
Progesterone receptor (Homo sapiens), sequence (P06401 whole entry, looked up): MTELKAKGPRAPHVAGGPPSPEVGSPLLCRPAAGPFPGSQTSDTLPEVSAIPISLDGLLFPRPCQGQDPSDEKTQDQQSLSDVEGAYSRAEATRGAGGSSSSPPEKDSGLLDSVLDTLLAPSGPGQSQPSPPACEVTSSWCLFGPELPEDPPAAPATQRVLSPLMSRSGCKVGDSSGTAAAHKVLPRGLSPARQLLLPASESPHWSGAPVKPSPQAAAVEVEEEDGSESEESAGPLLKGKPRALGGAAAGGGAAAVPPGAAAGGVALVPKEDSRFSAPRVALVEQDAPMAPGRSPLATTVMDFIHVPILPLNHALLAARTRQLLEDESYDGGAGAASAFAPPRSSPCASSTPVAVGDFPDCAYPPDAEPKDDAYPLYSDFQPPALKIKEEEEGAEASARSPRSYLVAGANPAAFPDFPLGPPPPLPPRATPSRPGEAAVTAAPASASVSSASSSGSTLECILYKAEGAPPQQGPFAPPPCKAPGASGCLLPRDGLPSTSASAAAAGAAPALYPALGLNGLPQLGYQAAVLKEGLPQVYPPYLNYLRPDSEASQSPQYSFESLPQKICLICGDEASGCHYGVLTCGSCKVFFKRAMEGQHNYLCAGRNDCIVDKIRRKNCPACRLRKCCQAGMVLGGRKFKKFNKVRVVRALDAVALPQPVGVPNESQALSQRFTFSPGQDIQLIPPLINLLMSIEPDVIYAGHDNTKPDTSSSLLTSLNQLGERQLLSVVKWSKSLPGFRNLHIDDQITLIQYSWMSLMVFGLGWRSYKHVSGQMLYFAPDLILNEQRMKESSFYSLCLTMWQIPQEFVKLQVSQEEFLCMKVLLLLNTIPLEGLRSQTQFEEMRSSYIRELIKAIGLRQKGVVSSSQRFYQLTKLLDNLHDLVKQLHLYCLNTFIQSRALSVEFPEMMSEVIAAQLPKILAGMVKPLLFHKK
Acetylcholinesterase (Homo sapiens), sequence (P22303 whole entry, looked up): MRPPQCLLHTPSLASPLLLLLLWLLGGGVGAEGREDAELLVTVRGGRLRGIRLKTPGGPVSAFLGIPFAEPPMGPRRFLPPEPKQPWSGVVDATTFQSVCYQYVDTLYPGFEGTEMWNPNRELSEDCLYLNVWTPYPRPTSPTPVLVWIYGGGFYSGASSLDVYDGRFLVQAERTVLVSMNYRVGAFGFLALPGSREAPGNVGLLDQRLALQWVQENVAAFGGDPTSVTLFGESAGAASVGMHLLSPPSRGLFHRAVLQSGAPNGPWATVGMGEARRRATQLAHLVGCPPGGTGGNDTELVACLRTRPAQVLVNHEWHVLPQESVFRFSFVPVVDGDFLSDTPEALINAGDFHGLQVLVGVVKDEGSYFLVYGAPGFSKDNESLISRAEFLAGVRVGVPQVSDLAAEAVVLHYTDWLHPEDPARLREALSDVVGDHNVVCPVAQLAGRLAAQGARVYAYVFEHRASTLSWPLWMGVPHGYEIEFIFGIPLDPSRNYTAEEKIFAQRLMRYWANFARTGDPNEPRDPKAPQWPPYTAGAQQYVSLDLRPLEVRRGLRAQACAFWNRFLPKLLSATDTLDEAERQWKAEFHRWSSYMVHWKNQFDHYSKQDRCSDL
Nuclear receptor subfamily 1 group I member 2 (Homo sapiens), sequence (O75469 whole entry, looked up): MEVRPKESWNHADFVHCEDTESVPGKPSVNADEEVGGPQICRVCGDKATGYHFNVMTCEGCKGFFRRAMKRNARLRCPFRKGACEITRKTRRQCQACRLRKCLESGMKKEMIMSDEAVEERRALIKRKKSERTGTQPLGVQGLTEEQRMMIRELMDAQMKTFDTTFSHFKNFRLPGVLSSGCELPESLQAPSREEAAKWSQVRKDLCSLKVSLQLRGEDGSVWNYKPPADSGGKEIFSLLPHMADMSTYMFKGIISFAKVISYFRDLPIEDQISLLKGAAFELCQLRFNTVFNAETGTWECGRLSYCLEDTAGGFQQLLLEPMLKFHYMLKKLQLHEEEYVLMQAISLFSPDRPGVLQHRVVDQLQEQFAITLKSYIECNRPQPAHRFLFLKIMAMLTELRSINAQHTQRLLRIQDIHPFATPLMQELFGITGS
Nuclear receptor subfamily 1 group I member 2 (Rattus norvegicus), sequence (Q9R1A7 whole entry, looked up): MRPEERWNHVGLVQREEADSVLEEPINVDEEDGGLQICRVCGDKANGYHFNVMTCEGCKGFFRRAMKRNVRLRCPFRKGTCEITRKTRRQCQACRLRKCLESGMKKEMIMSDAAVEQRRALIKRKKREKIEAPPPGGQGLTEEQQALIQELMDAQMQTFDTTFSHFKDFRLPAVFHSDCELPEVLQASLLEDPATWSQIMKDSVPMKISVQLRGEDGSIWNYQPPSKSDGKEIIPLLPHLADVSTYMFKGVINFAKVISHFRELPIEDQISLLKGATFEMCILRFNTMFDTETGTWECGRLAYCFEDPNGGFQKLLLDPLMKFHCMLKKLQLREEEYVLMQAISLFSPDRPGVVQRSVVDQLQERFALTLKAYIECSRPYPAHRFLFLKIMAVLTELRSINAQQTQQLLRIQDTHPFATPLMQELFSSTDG

| SMILES | Potency [1] | Potency [2] | Potency [3] | Potency [4] | Potency [5] | outcome [6] | Potency [7] | outcome [8] | Potency [9] | Potency [10] | outcome [11] | Potency [12] | outcome [13] | Potency [14] | Potency [15] | max activation [16] | Potency [17] | Potency [18] | outcome [19] | Potency [20] |
| --- | --- | --- | --- | --- | --- | --- | --- | --- | --- | --- | --- | --- | --- | --- | --- | --- | --- | --- | --- | --- |
| C=C(C)[C@H]1CN[C@H](C(=O)O)[C@H]1CC(=O)O | inactive | inactive | inactive | inactive | inactive | inactive | inactive | inactive | inactive | inactive | inactive | inactive | inactive | inactive | inactive | -1.12% | inactive | inactive | – | – |
| CCCCOC(C)=O | inactive | inactive | inactive | inactive | inactive | inactive | inactive | inactive | inactive | inactive | inactive | inactive | – | inactive | inactive | – | – | – | inactive | inactive |
| CC(Cl)(Cl)Cl | inactive | inactive | inactive | inactive | inactive | inactive | inactive | inactive | inactive | inactive | inactive | inactive | – | inactive | inactive | – | – | – | inactive | inactive |
| ClCCCCl | inactive | inactive | inactive | inactive | inactive | inactive | inactive | inactive | inactive | inactive | inactive | inactive | inactive | – | inactive | – | – | – | – | inactive |
| CCOC(=O)NC(C)(C)Cc1ccc(Cl)cc1 | inactive | inactive | inactive | inactive | inactive | inactive | inactive | inactive | – | inactive | inactive | inactive | inactive | inactive | inactive | – | – | – | – | inactive |
| O=C(O)CBr | inactive | inactive | inactive | inactive | inactive | inactive | inactive | inactive | inactive | inactive | inactive | inactive | inactive | inactive | inactive | – | – | – | – | inactive |
| CCOC(=O)C(SP(=S)(OC)OC)c1ccccc1 (stereo not given) | inactive | inactive | 48.6 µM (active) | inactive | inactive | inactive | inactive | inactive | inactive | inactive | inactive | inactive | – | inactive | – | – | – | – | – | 31.7 µM (active) |
| CC1N=C(N)OC1c1ccccc1 (stereo not given) | inactive | inactive | inactive | 37.7 µM (active) | inactive | inactive | inactive | inactive | inactive | – | inactive | inactive | inactive | – | inactive | – | – | – | inactive | inactive |
